Inconclusive results are not listed. Entries that show only a call come without a potency. Calls of active or inactive are those of the source. Calls come from the whole dose curve; as a rule, active = well fitted curve in the direction sought with a large enough effect; inconclusive = small, poorly fitted or top-dose-only effect, or another doubt; inactive = no such curve, though single readings can be large; an effect the other way counts as inactive or inconclusive. Residues, ends and D or L forms follow the SMILES beside them. *: point of attachment. Cbz = O=C(OCc1ccccc1)*

Chain of DNA polymerase III PolC-type (Bacillus subtilis (strain 168)) (P13267 whole entry, looked up): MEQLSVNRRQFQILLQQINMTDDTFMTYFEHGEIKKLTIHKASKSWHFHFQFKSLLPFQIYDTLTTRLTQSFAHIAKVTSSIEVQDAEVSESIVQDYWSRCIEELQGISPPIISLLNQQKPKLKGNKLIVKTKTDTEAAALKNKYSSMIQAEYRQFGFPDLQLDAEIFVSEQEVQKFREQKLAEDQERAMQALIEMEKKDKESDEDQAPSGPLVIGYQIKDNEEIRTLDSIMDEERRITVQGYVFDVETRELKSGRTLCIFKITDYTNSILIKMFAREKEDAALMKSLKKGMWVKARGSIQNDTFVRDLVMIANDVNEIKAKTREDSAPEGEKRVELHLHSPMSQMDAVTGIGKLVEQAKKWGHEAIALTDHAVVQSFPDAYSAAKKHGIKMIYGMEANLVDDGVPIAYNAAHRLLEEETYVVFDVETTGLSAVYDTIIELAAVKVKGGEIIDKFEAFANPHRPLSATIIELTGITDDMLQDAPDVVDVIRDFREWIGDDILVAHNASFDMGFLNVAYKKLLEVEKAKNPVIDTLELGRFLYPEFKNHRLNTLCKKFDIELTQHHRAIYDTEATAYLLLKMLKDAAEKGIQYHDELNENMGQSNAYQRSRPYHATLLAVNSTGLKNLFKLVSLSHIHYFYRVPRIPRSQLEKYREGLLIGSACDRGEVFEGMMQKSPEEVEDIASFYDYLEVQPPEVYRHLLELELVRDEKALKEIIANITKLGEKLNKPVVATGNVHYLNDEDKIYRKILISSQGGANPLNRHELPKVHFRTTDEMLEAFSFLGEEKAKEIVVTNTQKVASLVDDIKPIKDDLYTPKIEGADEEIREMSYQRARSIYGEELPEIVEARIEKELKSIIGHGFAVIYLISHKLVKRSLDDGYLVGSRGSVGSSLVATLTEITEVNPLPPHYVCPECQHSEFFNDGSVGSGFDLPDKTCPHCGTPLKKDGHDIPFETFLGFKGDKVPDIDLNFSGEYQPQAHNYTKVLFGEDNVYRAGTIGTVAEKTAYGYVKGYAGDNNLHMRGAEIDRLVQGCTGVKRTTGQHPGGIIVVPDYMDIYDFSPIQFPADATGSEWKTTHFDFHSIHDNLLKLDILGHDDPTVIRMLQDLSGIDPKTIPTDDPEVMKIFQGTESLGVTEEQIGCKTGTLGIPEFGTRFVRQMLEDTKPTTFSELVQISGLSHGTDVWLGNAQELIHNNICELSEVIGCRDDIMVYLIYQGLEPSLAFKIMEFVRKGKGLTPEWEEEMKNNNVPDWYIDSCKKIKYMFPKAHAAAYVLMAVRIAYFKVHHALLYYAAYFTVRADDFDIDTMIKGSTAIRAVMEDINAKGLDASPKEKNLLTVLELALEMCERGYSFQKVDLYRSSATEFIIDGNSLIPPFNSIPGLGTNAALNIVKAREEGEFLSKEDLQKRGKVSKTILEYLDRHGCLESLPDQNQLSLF

The target of one assay is Ubiquitin carboxyl-terminal hydrolase 2 (Homo sapiens) (UniProt O75604). In words: qHTS Validation Assay for Inhibitors of Ubiquitin-specific Protease USP2a Using CHOP2 as the Reporter (AID 463106). The settings on record: USP2a cleavage of CHOP2 reporter, enzymatic; series mostly up to 38.3 µM. The essentials: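 10nM USP2 core + cpd, 30min RT; add 25nM Ub-CHOP2/25nM substrate; 60min RT; FI 485/531nm. Buffer Tris pH 8.0, CaCl2, BME, CHAPS. Norm. to NEM = 100% inhibition; time-zero read flags fluorescent artifacts.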
Chain of Ubiquitin carboxyl-terminal hydrolase 2 (Homo sapiens) (O75604 whole entry, looked up): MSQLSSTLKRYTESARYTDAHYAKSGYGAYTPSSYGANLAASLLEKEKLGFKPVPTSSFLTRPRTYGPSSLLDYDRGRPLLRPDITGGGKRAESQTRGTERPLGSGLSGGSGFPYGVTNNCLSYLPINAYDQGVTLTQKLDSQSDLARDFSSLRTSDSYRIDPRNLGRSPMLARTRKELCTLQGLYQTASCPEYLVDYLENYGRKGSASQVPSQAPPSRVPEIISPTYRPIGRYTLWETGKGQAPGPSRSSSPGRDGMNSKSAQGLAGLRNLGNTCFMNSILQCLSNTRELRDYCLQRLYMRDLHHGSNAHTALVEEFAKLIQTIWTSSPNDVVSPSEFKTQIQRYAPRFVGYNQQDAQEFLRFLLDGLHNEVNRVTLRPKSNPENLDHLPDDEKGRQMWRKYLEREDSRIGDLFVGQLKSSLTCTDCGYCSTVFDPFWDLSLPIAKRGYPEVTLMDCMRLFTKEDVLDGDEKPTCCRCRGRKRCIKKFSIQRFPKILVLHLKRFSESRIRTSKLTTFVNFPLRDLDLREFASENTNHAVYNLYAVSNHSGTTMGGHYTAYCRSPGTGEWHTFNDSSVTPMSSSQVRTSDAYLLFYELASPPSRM
For orientation: In qHTS, concentration-response curves come from the screen itself.
With `C=C1C[C@@]23CC[C@H]4[C@@](C)(CCC[C@@]4(C)C(=O)O)[C@@H]2CC[C@]1(O)C3`, the Potency result is “inactive”.
On the same count and under the same terms, the result for `O=C(O)c1ccccc1Nc1cccc(OCc2ccc3ccccc3n2)c1` reads “inactive”; that for `CCCCCCC(=O)OC1CC(C)(C)NC(C)(C)C1`, “inactive”.
Same read-out and setting: the result for `O=C(O)/C(=C/c1c(C(=O)O)[nH]c2cc(Cl)cc(Cl)c12)c1ccccc1` reads “inactive”.

Another assay addresses DNA polymerase III PolC-type (Bacillus subtilis (strain 168)) (UniProt P13267). In words: qHTS Validation Assay for the Inhibitors of DNA Replication in Gram-Positive Bacteria (AID 485295). Note: potency is the fitted concentration of half-maximal effect. Particulars: Gram-positive bacterial DNA replication assay; series mostly up to 57.1 µM. The essentials: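 Inhibition of DNA synthesis by the reconstituted PolC holoenzyme, monitored through PicoGreen staining of dsDNA formed from ssM13Gori, dNTPs and NTPs, with compound preincubation and room-temperature reaction.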
As to `N=C(N)c1ccc(OCCCCCOc2ccc(C(=N)N)cc2)cc1` (tested in a mixture with another compound), the Potency result was “inactive”.
Still for that read-out and setting: the result for `CC(O)C(O)[C@H]1CNc2nc(N)[nH]c(=O)c2N1` (stereo not given in full) reads “inactive”; that for `Cc1nc2c(OCc3ccccc3)cccn2c1CC#N`, “inactive”.
On the same count and under the same terms, the result for `O=C(O)C1=CCCN(CCON=C(c2ccccc2)c2ccccc2)C1` reads “inactive”; that for `CC(=O)SC1CC2=CC(=O)CC[C@]2(C)C2CC[C@@]3(C)C(CC[C@@]34CCC(=O)O4)C12` (stereo not given in full), “inactive”; that for `COc1ccc(CCn2nnnc2C2(c3ccc(C)cc3)CC2)cc1`, “inactive”.
On to `CC(C)[C@@H]1CC[C@@H](C)C[C@@H]1P(=O)(c1ccccc1)c1ccccc1`, for which the Potency entry was “inactive”.
Take `CCCCOc1cc(CC2CNC(=O)N2)ccc1OC` (stereo not given): the Potency result was “inactive”.
With `O=c1cc(O)cc(/C=C/c2ccc(O)c(O)c2)o1`, the Potency was 21.2 µM (active).
On to `Nc1ncnc2c1ncn2C1CCCO1` (stereo not given), for which the Potency result was “inactive”.
Still for that read-out and setting: the result for `O=C(O)C1=CC(=C(c2ccc(O)c(C(=O)O)c2)c2ccc(O)c(C(=O)O)c2)C=CC1=O` reads 3.36 µM (active); that for `CCCn1c(=O)c(C)cn2nc(N)nc12`, “inactive”.
Same read-out and setting: the result for `C=CC1(C)CC(=O)C2(O)C(C)(O1)C(OC(C)=O)C(O)C1C(C)(C)CCC(O)C12C` (stereo not given) reads “inactive”; that for `O=c1[nH]c(=O)c2nc3ccccc3nc2[nH]1`, “inactive”.
For the compound `CC(C)C[C@H](NC(=O)C1OC1C(=O)O)C(=O)NCCCCN=C(N)N` (stereo not given in full), the Potency result was “inactive”.
In the case of `O=C(O)CCC/C=C\C[C@@H]1[C@@H](/C=C/[C@H](O)C2Cc3ccccc3C2)[C@@H](F)C[C@@H]1O`, the Potency result was “inactive”.
With `CC(C)[C@H](NC(=O)OCc1ccccc1)C(=O)N[C@H](C=O)Cc1ccccc1` (Cbz-Val-Phe-aldehyde), the Potency entry is “inactive”.
The same measure, in the same setting: the result for `NC(=Nc1ccccc1)NC(=O)c1nc(Cl)c(N)nc1N` reads “inactive”.
As for `N[C@H](C(=O)O)[C@H](Cc1ccccc1)C(=O)O`, the Potency result was “inactive”.
The same measure, in the same setting: the result for `CC(=O)O[C@H]1Cc2ccccc2N(C(N)=O)c2ccccc21` reads “inactive”.
Regarding `NC[C@@H]1O[C@H](c2ccccc2)Cc2c1ccc(O)c2O`, the Potency result is “inactive”.
On the same count and under the same terms, the result for `Cc1ccc2c(c1)C(N1CCN(C)CC1)=Nc1cccnc1N2` reads “inactive”.
With `NS(=O)(=O)c1cccc2c1c([N+](=O)[O-])cc1nc(O)c(O)nc12`, the Potency result is “inactive”.
Still for that read-out and setting: the result for `Nc1nc2c(nc(Br)n2C2OC3COP(=O)(O)O[C@@H]3C2O)c(=O)[nH]1` (stereo not given in full) reads “inactive”; that for `NCC(O)C1CCCCCCC1` (stereo not given), “inactive”; that for `CCN(c1nc(N)c(C(=O)N=C(N)N)nc1Cl)C(C)C`, “inactive”.
On to `O=c1ccc2c(OCCCCc3ccccc3)c3ccoc3cc2o1`, for which the Potency result was “inactive”.
`CC(C)NC[C@H](O)COc1cccc2ccccc12`: the Potency result was “inactive”.
`CN1CC(O)C(O)C(O)C1CO` (stereo not given): the Potency entry is “inactive”.
For the compound `CCCCCCCCCCCCCCSCC(=O)O`, the Potency result was “inactive”.
The same measure, in the same setting: the result for `CCCCCCC/C=C\CCCCCCCCC(=O)O` reads “inactive”; that for `Cc1ccc([N+](=O)[O-])cc1S(=O)(=O)N(C)C`, “inactive”; that for `C=C1C[C@@]23CC[C@H]4[C@@](C)(CCC[C@@]4(C)C(=O)O)[C@@H]2CC[C@]1(O)C3`, “inactive”.
Same read-out and setting: the result for `O=C(O)c1ccccc1Nc1cccc(OCc2ccc3ccccc3n2)c1` reads “inactive”; that for `CCCCCCC(=O)OC1CC(C)(C)NC(C)(C)C1`, “inactive”.
For the compound `O=C(O)/C(=C/c1c(C(=O)O)[nH]c2cc(Cl)cc(Cl)c12)c1ccccc1`, the Potency entry is “inactive”.
